Results as given in PubChem BioAssay.
Activity calls are given as the source filed them.

Key:
[1] = E. coli DRC41 culture turbidity changes, primary screen, E. coli filamentation inducer project, strain DRC41, OD650, 48 h (AID 1152);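 also: E. coli MC1000 strain DRC41 lacking acrAB efflux pump and sulA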; conditions: E. coli DRC41 (acrAB sulA), higher = more signal, called active from +8 up or from −8 down
[2] = small-molecule binders of probe aLefty1, primary screen, biochemical, small-molecule microarray, 635/667 nm fluorescence (AID 1153); conditions: higher = more signal;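 also: score merges spot fluorescence with signal-to-noise ratio from the scanned slide images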
[3] = PSAC antagonists in infected red cells, primary screen, cell-based, P. falciparum Indochina, OD700, 1 h (AID 1154); conditions: P. falciparum Indochina infected RBC osmotic lysis, higher = more signal, called active from +8 up or from −8 down
[4] = PSAC antagonists in infected red cells, primary screen, cell-based, P. falciparum Indochina, OD700, 2 h (AID 1155);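 also: lysis reports solute entry through the parasite surface anion channel PSAC; channel blockers reduce lysis of infected cells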; conditions: P. falciparum Indochina infected erythrocytes, osmotic lysis OD700; higher = more signal, called active from +8 up or from −8 down
[5] = osmotic lysis modulators in infected erythrocytes, primary screen, PSAC antagonist project, cell-based, P. falciparum Indochina, OD700, 3 h (AID 1156); conditions: higher = more signal, called active from +8 up or from −8 down
[6] = PSAC antagonists in infected red cells, primary screen, cell-based, P. falciparum Indochina, OD700, 18 h (AID 1157); conditions: P. falciparum Indochina infected erythrocytes, osmotic lysis OD700, 18 h; higher = more signal, called active from +8 up or from −8 down
[7] = modulators of S6 phosphorylation in cells, primary screen, cell-based, A549, cytoblot, luminescence, serum-stimulated (AID 1158); conditions: A549 phospho-S6 cytoblot, 5 h, higher = more signal;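 also: serum-stimulated A549 lung adenocarcinoma cells; signal is phosphorylated S6 detected by cytoblot immunostaining with HRP secondary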
[8] = target: NADPH oxidase 2 (Homo sapiens) (UniProt P04839); assay: NOX2-dependent H2O2 signal modulators, primary screen, NOX inhibitor project, cell-based, HEK293-NOX2, PMA-stimulated, Amplex Red fluorescence (AID 1159); conditions: 45 min, higher = more signal, called active from +8 up or from −8 down; also: test concentration not given here
[9] = target: NADPH oxidase 4 (Homo sapiens) (UniProt Q9NPH5); assay: NOX4-dependent H2O2 signal modulators, primary screen, NOX inhibitor project, cell-based, HEK293-NOX4, tetracycline-induced, Amplex Red fluorescence (AID 1160); conditions: 45 min, higher = more signal, called active from +8 up or from −8 down
[10] = target: NADPH oxidase 5 (Homo sapiens) (UniProt Q96PH1); assay: NOX5-dependent H2O2 signal modulators, primary screen, NOX inhibitor project, cell-based, HEK293-NOX5, Amplex Red fluorescence (AID 1161); conditions: HEK293-NOX5, ionomycin, 45 min, higher = more signal
NADPH oxidase 5 (Homo sapiens), sequence (Q96PH1 whole entry, looked up): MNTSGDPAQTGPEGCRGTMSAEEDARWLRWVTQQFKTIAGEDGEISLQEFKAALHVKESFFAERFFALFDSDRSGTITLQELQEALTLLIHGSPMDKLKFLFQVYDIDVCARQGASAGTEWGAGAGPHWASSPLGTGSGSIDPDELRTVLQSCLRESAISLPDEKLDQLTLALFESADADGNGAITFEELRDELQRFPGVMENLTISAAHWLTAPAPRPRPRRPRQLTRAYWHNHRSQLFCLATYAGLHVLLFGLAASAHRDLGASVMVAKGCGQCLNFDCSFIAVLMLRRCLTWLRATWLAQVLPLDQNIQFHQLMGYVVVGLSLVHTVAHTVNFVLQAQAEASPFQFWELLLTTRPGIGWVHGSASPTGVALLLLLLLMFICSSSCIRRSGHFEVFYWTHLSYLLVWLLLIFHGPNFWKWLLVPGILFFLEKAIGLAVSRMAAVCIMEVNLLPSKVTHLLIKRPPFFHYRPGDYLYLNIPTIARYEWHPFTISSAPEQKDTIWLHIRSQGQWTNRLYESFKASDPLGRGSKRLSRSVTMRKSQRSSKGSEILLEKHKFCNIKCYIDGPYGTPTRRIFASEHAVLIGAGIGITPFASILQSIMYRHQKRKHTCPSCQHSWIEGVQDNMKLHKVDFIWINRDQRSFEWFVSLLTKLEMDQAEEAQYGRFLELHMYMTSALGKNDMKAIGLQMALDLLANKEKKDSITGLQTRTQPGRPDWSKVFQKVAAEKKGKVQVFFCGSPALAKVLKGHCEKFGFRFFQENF

NADPH oxidase 4 (Homo sapiens), sequence (Q9NPH5 whole entry, looked up): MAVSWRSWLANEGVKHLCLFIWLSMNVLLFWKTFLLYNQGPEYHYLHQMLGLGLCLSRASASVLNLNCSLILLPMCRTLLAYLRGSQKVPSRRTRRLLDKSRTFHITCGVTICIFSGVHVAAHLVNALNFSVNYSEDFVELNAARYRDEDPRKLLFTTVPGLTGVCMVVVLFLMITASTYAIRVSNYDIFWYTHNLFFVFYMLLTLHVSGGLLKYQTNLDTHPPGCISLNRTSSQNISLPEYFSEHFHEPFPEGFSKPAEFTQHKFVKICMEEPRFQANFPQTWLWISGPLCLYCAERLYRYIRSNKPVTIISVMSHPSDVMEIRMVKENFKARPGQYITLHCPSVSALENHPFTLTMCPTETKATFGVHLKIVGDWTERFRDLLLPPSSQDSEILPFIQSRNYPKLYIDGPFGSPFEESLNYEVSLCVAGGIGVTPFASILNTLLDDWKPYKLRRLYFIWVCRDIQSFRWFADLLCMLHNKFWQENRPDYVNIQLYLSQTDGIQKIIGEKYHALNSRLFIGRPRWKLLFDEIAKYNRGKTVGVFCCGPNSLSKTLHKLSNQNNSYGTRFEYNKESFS
NADPH oxidase 2 (Homo sapiens), sequence (P04839 whole entry, looked up): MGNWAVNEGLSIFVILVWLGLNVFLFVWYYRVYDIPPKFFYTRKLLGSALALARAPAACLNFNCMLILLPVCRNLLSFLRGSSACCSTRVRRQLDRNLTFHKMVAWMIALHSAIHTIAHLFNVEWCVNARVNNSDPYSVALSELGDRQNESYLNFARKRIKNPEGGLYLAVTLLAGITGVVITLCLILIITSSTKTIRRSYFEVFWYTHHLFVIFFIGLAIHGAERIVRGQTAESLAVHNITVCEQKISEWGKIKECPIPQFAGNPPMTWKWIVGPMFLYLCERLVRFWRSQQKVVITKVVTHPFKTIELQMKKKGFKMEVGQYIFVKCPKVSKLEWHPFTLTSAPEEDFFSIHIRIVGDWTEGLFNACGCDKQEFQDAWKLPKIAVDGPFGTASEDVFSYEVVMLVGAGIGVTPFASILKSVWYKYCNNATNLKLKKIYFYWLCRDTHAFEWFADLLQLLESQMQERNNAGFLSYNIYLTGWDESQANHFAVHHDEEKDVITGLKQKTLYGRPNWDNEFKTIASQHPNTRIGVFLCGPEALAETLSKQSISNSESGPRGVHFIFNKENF

| SMILES | z-score [1] | composite z-score [2] | z-score [3] | z-score [4] | z-score [5] | z-score [6] | z-score [7] | z-score [8] | z-score [9] | z-score [10] |
| --- | --- | --- | --- | --- | --- | --- | --- | --- | --- | --- |
| O=C1NC(=O)C2C1C=CC(C(O)c1c(F)cccc1Cl)N2Nc1ccc(Cl)cc1Cl (stereo not given) | -3.86 (inactive) | 0.501 | 3.9 (inactive) | 0.914 (inactive) | -0.87 (inactive) | 1.17 (inactive) | -1.27 | 0.295 (inactive) | -5.4 (inactive) | -2.57 |
| [N-]=[N+]=NCc1ccccc1[C@@H]1OC(c2ccc(OCCCO)cc2)=N[C@]1(CCS(=O)(=O)c1ccccc1)C(=O)NCC(O)CO (stereo not given in full) | 0.766 (inactive) | 0.546 | 24.8 (active) | 8.05 (active) | 0.619 (inactive) | 0.158 (inactive) | 2.02 | 0.861 (inactive) | 1.78 (inactive) | 2.57 |
| C=CCN1Cc2ccccc2[C@H]2OC(c3ccc(OCCCO)cc3)=N[C@@]2(CC=C)C1=O | 0.831 (inactive) | 0.692 | 29.9 (active) | 25.7 (active) | 1.97 (inactive) | 6.4 (inactive) | 0.0524 | -1.66 (inactive) | 0.367 (inactive) | 0.034 |
| COCCCNC(=O)[C@@]1(Cc2ccccc2CN=[N+]=[N-])N=C(c2ccc(OCCCO)cc2)O[C@H]1c1ccccc1 | -0.314 (inactive) | 0.197 | 17.1 (active) | 2.76 (inactive) | 0.697 (inactive) | 1.16 (inactive) | 0.146 | -1.79 (inactive) | -0.298 (inactive) | -1.54 |
| CCCCCCc1nc(-c2cc(C)c(OC)c(C)c2)c(C)c2c1[Si](C(C)C)(C(C)C)OC2 | 0.03 (inactive) | 0.0056 | 1.53 (inactive) | -0.314 (inactive) | 1.02 (inactive) | -0.348 (inactive) | 1.94 | -2.5 (inactive) | 0.626 (inactive) | -2.23 |
| COC(=O)[C@@]1(Cc2ccccc2)[C@@H]2C(=CC(=O)[C@H]2CC(=O)C(=O)N(C)C)CN1C(=O)c1ccccc1 | 0.174 (inactive) | 0.0093 | 4.6 (inactive) | 0.329 (inactive) | 0.864 (inactive) | 0.664 (inactive) | -0.52 | -0.0425 (inactive) | 0.705 (inactive) | 0.16 |
| COCCOC(=O)N1C(=O)[C@@]2(c3cc(C#CCCO)ccc31)[C@H](C(=O)Nc1nc3ccccc3s1)[C@H]1C(=O)O[C@H](c3ccccc3)[C@H](c3ccccc3)N1[C@@H]2c1ccccc1OCCO | -0.348 (inactive) | 1.28 | 5.19 (inactive) | 1.86 (inactive) | 0.286 (inactive) | 1.36 (inactive) | -0.331 | 1.89 (inactive) | -0.9 (inactive) | 0.501 |
| COc1ccc(-c2cc3c(c(CCc4ccccc4)n2)[Si](C(C)C)(C(C)C)OC3)cn1 | -0.0928 (inactive) | -0.196 | 3.8 (inactive) | 0.745 (inactive) | -0.119 (inactive) | 0.114 (inactive) | -0.108 | -0.44 (inactive) | -0.0624 (inactive) | -1.49 |
| COCCOC(=O)N1C(=O)[C@@]2(c3cc(C#Cc4ccc(OC)cc4)ccc31)[C@H](C(=O)Nc1nc3ccccc3s1)[C@H]1C(=O)O[C@H](c3ccccc3)[C@H](c3ccccc3)N1[C@@H]2c1ccc(O)cc1 | 1.05 (inactive) | 0.703 | 3.75 (inactive) | 0.756 (inactive) | 1.2 (inactive) | 1.22 (inactive) | 0.709 | 1.49 (inactive) | -0.118 (inactive) | 0.791 |
| [N-]=[N+]=Nc1ccccc1C[C@]1(C(=O)N2CCOCC2)N=C(c2ccc(OCCCO)cc2)O[C@H]1c1ccccc1 | 1.61 (inactive) | -0.007 | 20.5 (active) | 4.95 (inactive) | 2.84 (inactive) | 1.43 (inactive) | 0.251 | 0.265 (inactive) | 0.719 (inactive) | -1.47 |
| O=C1C=C(c2ccccc2)C(=O)c2ccc([C@H]3Oc4ccccc4S(=O)(=O)N4CCC[C@@H]34)cc21 | 0.864 (inactive) | -0.08 | 2.45 (inactive) | 0.0567 (inactive) | -0.37 (inactive) | -0.236 (inactive) | 0.208 | 0.398 (inactive) | -5.41 (inactive) | -6.41 |
| COCCCNC(=O)[C@]1(CCS(=O)(=O)c2ccccc2)N=C(c2ccc(OCCCO)cc2)O[C@@H]1c1ccccc1N=[N+]=[N-] | 0.308 (inactive) | -0.0087 | 29.8 (active) | 28.1 (active) | 1.67 (inactive) | 2.02 (inactive) | 0.737 | 0.867 (inactive) | 0.235 (inactive) | -0.901 |
| O=C1OCCC=C[C@H]2OC34C=CCN(Cn5nnc6ccccc65)C(=O)[C@H]3N(CCCCCCO)C(=O)[C@@H]4C12 (stereo not given in full) | -0.051 (inactive) | -0.81 | 0.987 (inactive) | 1.02 (inactive) | 0.946 (inactive) | 0.748 (inactive) | 0.916 | 0.94 (inactive) | -0.201 (inactive) | 2.2 |
